The supplement of paper PMC11732987, “Enantioselective OTUD7B fragment discovery through chemoproteomics screening and high-throughput optimisation” (Communications Chemistry, 2025)

Experiments:
Assay in all cases: log2 ratio of Biotin-Ahx-Ub-VS probe labelling (fragment/DMSO); higher = less target engagement (more negative = stronger competition), active = hit call of the paper (q ≤ 0.05, log2 ratio ≤ -1)
Conditions in all cases: compound concentration: 200 uM; treatment time: 3 h
USP19 = molecular target: T1, USP19 (UniProt O94966)
T1 sequence (whole entry): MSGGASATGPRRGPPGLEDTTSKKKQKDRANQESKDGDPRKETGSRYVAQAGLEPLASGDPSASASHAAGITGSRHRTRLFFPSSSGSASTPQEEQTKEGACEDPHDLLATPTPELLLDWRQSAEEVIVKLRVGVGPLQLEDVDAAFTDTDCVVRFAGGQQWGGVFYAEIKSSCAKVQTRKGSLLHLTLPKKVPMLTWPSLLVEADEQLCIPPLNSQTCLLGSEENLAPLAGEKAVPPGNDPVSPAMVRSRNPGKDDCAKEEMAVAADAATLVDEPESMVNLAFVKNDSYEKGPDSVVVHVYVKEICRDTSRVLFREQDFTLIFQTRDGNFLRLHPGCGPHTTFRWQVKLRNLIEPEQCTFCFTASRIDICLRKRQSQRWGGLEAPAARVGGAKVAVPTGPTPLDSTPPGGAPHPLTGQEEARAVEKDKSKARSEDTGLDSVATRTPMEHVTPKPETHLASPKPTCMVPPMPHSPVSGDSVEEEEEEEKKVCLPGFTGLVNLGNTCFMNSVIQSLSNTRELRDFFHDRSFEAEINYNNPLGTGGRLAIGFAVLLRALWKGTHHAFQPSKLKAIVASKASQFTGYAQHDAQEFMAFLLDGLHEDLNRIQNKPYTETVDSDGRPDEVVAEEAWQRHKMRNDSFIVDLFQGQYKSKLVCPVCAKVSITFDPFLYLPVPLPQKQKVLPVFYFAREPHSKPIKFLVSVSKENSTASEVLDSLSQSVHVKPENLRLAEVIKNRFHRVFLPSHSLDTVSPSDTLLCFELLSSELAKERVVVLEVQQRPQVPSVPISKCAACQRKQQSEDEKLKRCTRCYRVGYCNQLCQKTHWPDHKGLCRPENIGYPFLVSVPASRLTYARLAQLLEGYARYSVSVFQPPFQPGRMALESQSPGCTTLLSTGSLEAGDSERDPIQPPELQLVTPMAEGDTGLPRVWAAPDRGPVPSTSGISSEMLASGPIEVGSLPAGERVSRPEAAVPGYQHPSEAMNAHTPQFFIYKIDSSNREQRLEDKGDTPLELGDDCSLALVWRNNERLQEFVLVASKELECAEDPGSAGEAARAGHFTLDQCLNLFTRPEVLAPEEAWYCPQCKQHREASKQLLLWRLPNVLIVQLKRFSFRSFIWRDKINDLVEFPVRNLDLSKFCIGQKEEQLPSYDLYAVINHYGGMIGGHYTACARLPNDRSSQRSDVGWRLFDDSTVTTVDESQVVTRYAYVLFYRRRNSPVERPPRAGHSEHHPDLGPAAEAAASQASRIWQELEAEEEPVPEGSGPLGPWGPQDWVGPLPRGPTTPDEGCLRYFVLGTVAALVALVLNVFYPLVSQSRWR
In short: (§1)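 Labelled DUBs from HEK293T lysate were NeutrAvidin-enriched, digested with LysC and trypsin, and run by diaPASEF LC-MS/MS. Before that, each 495 µg sample in Tris/CHAPS/IGEPAL buffer with protease inhibitors was treated in triplicate with fragment at 200 µM or vehicle for 3 h, then with Biotin-Ahx-Ub-VS at 0.5 µM final for 1 h. Values are average log2 ratios of fragment over vehicle by unpaired t-test, based on global-median-normalised Spectronaut label-free quantities from proteins with ≥2 unique peptides.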

USP22 = molecular target: T2, USP22 (UniProt Q9UPT9)
T2 sequence (whole entry): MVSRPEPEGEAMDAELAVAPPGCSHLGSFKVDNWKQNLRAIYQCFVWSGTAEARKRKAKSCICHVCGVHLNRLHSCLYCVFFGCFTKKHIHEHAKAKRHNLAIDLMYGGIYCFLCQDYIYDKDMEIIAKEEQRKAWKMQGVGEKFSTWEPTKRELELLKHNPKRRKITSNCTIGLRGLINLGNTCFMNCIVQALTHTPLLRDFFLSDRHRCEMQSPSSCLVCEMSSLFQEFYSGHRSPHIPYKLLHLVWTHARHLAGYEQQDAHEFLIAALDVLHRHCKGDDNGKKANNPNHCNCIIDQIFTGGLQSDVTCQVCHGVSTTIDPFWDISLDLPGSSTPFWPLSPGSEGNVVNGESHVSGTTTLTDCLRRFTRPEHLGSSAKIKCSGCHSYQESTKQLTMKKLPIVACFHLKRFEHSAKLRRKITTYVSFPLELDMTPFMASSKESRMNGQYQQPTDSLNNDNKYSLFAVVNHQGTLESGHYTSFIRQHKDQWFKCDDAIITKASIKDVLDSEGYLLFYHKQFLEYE
In short: as §1

USP24 = USP24 (UniProt Q9UPU5)
In short: as §1

USP25 = molecular target: T3, USP25 (UniProt Q9UHP3)
T3 sequence (whole entry): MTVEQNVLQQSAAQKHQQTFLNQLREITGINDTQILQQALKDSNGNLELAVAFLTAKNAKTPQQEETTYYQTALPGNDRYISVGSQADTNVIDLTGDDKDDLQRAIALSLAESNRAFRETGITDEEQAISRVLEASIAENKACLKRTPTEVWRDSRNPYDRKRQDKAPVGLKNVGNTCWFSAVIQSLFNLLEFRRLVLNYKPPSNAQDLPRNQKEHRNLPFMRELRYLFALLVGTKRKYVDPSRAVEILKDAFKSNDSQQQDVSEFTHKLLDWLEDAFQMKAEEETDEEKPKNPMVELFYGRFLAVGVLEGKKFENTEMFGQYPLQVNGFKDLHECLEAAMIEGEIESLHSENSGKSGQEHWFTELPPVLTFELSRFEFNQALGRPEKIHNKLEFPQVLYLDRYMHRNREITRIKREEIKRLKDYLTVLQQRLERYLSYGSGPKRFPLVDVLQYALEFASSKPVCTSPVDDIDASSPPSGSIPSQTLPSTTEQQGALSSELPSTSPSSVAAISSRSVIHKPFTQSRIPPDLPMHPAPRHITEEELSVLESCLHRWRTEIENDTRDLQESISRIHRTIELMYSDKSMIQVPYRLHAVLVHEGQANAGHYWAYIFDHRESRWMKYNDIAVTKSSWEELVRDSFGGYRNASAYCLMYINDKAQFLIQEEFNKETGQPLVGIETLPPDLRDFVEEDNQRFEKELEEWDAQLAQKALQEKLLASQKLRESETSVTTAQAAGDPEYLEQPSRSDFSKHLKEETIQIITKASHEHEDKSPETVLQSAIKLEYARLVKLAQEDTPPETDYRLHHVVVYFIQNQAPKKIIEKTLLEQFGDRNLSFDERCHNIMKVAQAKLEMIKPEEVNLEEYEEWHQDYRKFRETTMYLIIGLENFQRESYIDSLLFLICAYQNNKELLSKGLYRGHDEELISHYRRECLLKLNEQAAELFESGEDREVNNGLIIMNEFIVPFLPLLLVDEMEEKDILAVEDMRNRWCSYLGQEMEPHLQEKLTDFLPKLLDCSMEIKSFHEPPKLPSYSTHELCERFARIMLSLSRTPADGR
In short: as §1

USP28 = molecular target: T4, USP28 (UniProt Q96RU2)
T4 sequence (whole entry): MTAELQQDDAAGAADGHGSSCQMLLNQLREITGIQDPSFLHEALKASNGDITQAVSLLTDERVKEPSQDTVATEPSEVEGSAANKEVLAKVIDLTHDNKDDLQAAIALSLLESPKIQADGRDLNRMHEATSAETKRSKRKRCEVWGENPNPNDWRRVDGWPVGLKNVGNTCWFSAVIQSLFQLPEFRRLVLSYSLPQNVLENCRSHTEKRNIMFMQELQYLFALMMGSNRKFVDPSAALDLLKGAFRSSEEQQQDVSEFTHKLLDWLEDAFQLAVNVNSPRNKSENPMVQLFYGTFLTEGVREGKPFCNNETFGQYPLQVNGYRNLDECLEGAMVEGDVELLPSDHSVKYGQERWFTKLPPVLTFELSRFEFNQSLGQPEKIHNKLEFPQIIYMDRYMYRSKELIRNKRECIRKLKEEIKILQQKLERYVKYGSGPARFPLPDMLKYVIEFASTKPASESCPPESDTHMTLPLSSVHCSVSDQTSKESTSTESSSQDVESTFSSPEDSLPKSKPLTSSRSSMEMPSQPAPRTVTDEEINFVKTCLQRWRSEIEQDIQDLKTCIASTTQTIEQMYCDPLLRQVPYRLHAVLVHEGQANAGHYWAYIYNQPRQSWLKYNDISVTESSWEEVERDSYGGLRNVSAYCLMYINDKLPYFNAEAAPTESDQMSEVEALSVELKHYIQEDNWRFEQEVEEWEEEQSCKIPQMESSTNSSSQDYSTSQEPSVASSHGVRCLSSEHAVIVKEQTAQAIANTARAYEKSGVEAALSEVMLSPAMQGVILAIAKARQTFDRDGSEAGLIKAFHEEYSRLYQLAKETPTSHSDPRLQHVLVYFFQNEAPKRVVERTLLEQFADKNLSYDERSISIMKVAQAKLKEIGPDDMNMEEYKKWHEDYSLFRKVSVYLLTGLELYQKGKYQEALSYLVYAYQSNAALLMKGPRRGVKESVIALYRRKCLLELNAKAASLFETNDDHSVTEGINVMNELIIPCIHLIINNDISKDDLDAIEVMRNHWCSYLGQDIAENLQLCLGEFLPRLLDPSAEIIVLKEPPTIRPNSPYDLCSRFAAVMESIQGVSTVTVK
In short: as §1

Measured: log2 ratio of Biotin-Ahx-Ub-VS probe labelling

Sequence of USP24 (Q9UPU5 whole entry): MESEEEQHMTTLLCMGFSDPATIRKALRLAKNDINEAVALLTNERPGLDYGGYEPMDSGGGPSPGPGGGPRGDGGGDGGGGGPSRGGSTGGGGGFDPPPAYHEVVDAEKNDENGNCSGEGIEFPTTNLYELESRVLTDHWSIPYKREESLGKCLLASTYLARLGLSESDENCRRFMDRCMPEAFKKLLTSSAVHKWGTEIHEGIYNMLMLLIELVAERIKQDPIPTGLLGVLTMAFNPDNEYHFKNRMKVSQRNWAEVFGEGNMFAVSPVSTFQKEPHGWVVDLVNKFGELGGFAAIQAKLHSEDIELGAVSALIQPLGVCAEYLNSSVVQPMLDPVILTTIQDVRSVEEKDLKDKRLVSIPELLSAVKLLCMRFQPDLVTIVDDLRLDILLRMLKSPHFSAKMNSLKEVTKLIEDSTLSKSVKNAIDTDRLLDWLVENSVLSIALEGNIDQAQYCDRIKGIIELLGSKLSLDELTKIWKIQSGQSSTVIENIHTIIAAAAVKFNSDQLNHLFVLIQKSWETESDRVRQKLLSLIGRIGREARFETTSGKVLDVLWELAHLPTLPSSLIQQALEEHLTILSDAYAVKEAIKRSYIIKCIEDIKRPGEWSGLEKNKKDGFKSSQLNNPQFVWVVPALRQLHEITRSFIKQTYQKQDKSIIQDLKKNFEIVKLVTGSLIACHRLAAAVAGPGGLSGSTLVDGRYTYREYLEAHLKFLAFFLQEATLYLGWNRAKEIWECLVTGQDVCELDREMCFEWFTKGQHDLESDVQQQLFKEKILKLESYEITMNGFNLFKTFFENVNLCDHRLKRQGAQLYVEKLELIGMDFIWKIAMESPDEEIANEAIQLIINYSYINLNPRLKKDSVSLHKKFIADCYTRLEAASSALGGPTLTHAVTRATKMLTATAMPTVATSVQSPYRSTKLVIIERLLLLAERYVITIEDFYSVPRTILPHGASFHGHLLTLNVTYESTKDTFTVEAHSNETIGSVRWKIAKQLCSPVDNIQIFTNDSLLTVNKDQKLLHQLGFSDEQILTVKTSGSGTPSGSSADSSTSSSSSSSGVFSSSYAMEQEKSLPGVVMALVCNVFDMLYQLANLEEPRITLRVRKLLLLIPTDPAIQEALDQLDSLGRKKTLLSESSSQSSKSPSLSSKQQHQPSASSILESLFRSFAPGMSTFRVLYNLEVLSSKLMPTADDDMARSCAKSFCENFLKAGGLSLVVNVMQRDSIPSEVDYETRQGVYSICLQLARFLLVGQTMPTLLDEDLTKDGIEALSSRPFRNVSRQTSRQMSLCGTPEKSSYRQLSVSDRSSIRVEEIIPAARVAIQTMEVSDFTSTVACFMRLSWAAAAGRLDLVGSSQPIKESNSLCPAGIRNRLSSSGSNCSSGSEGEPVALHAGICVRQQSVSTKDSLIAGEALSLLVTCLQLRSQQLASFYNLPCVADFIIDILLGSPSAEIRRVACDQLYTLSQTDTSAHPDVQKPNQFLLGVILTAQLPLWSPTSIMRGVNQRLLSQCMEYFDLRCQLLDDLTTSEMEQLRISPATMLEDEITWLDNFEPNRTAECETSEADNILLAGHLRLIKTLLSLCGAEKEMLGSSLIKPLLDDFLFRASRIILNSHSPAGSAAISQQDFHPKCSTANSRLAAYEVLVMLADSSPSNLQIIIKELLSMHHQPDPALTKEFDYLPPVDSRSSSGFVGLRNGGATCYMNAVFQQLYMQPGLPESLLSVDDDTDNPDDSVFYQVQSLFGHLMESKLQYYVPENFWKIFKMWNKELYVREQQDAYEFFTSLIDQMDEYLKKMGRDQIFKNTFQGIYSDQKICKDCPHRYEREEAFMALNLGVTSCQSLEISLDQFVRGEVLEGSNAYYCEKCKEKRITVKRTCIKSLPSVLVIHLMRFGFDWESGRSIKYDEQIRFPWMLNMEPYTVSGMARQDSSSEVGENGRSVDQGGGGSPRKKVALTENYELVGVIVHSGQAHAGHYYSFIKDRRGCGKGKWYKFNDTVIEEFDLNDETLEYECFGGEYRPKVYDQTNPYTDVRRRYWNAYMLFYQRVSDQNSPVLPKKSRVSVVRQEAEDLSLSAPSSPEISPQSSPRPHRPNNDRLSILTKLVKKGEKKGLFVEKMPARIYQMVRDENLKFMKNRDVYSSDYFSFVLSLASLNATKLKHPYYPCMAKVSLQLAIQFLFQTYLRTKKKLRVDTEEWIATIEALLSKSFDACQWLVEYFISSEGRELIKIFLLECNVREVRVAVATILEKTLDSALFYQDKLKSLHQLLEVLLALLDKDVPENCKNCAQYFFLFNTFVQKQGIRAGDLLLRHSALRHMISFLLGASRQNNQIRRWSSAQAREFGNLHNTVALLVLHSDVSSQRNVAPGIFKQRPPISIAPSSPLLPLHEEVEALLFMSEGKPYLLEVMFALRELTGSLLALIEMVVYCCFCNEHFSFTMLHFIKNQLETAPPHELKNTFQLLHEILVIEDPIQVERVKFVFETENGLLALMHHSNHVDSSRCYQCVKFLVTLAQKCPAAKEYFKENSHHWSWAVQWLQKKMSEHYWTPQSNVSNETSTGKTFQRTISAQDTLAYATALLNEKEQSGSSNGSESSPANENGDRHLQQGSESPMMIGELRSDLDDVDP

COc1ccc(CN(C)C(=O)CCl)cc1
inactive: USP19 -0.211 | USP22 -0.227 | USP24 -0.564 | USP25 -0.245 | USP28 -0.499
